High-throughput results: PubChem BioAssay, National Center for Advancing Translational Sciences (NCATS)
MCF10A rerep = inducers of DNA re-replication in MCF 10A breast cells; MCF 10A DNA re-replication, Hoechst nuclear intensity, 48 h; Potency, µM (series often up to 46.1 µM), for inactives: at the highest dose activity, positive = re-replication, usual class: activators; actives 2.9% (n = 350,000); further: % of control where 0% means no effect; nearly all actives have a fitted effect of over 50% in size
Mito fusion yeast = blocks mitochondrial division or promotes mitochondrial fusion; AID 485298; actives 0.23% (n = 320,000); Potency, µM (series often up to 46.1 µM), for inactives: top-dose growth rescue (activation), usual class: activators; S. cerevisiae fusion-defective mutant growth rescue, CellTiterGlo 48 h; further: % of control where 0% means no effect; nearly all actives have a fitted effect of over 45% in size
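Luminescent cell viability in 1536-well qHTS format served as the measure of rescued growth in ts fusion-mutant S. cerevisiae cultured on non-fermentable YPEG for 48 hours at 37C.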
Integrin act MD = activates integrin-mediated alleviation for muscular dystrophy. alpha7betagal myoblasts, beta-gal FDG fluorescence, 48 h. Potency, µM (series often up to 38.3 µM), for the others: at the top dose activation, usual class: activators. actives 0.064% (n = 350,000);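 further: 100% = response of the positive control SU9516; nearly all actives have a fitted effect of over 60% in size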
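alpha7betagal+/- myoblasts (passage 13, 250/well) treated 48 h at 37C with compounds at 1:260 dilution of DMSO stock. Lysed, then beta-galactosidase activity read as FDG fluorescence (ex 480/em 540) after 30 min, with pre-read for autofluorescence.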
SW480 rerep = DNA re-replication induction in SW480 cells. actives 1.8% (n = 340,000). SW480 DNA re-replication, Hoechst DNA content imaging, 48 h. Potency, µM (series often up to 46.1 µM), without a hit: top-dose re-replication activation, usual class: activators; further: % of control where 0% means no effect; nearly all actives have a fitted effect of over 55% in size
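Quantitative HTS format with DMSO vehicle controls; 48 hr drug incubation at 37 C, then 40 min Hoechst staining and scanning imager measurement at 405 nm excitation.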
A-T KAP1 phos = candidate therapy for ataxia-telangiectasia. F2112 A-T fibroblasts, KAP-1 phosphorylation AlphaLISA; neocarzinostatin DNA damage 30 min before lysis. Potency, µM (series often up to 57.5 µM), inactives show at the top dose activation, hits mostly activators. actives 0.19% (n = 320,000). AID 485349; further: % of control where 0% means no effect; nearly all actives have a fitted effect of over 45% in size
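ATM-like activity read as KAP-1 phosphorylation via AlphaLISA donor/acceptor antibody pairs after lysis and 6 hr at 25C. Cells were ATM-null patient fibroblasts (F2112, hTERT), dosed 60 min, then exposed to the DSB inducer NCS for 30 min.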
The depositor's hits bear a star; i = inactive; ? = inconclusive; nt = no result shown; [ ] = another dose, or the depositor's remark. Hits are enriched below; roughly 4.2% of the tested compounds scored in any of these assays. The call rests on the fitted dose curve; in most records, active means well fitted activation curve with a large enough effect; inconclusive means small, poorly fitted or top-dose-only effect; inactive means no such curve, though single readings can be large or run the other way. Potency means the concentration at half of the fitted maximal effect.

SMILES | MCF10A rerep | Mito fusion yeast | Integrin act MD | SW480 rerep | A-T KAP1 phos
Fc1cccc2sc(Nc3nnc(-c4ccccc4)o3)nc12 | 23.1µM* | 0.7% | -22.6% | 11.5% | nt
CCOc1ccccc1C1C(C#N)=C(N)Oc2cc(N)ccc21 (stereo not given) | 23.1µM* | 2.8% | 3.0% | ? | 2.8%
CC(=O)Nc1ccc(N=c2cc([N+](=O)[O-])cc(Cl)n2O)cc1 | ? | -17.7% | -62.4% | 23.1µM* | -31.4%
O=C(N/N=C/c1ccc(O)c(Br)c1)c1cc2c(ccc3ccccc32)o1 | ? | 0.9% | 19.8% | ? | 5.2%
Cc1cc(SCC(=O)Nc2ccc3[nH]c(=O)[nH]c3c2)nc2ccccc12 | -2.0% | nt | -19.6% | 15.5% | 24.6%
COc1ccc(C(=O)N[C@H](C(=O)Nc2nc3ccccc3[nH]2)C(C)C)cc1 | ? | -0.7% | -14.1% | 9.2µM* | -1.3%
Nc1c(C2CCCCC2)c(=O)on1C(=O)c1ccccc1 | 14.6µM* | nt | 19.6% | 6.1% | nt
COc1ccc(C)c2sc(N(CCCN(C)C)C(=O)c3ccc(S(=O)(=O)N4CCc5ccccc5C4)cc3)nc12 | 16.4µM* | nt | -53.9% | ? | nt
O=C(Nc1ccc2c(c1)CN(C(=O)Nc1ccc(F)cc1)CC2)c1ccccn1 | nt | nt | -44.1% | nt | nt
Cc1cc(C)c2cc3c(N)c(C(=O)N4CCc5ccccc5C4)sc3nc2c1 | -5.6% | 9.0% | 15.2% | 3.3% | 3.1%
O=C(N/N=C/C(Br)=C/c1ccccc1)c1ccncc1 | ? | -4.1% | -63.8% | ? | 3.8%
COc1ccc(-c2cnc3c(c2)CCC3(C#N)C#N)cc1 | 4.11µM* | -1.0% | -1.9% | 3.26µM* | 2.3%
O=[N+]([O-])c1cc(Cl)cc(/C=N\Nc2ccccn2)c1O | ? | 1.9% | -7.7% | 3.66µM* | 2.9%
C=C1CC[C@H](O)C/C1=C/C=C1\CCC[C@]2(C)[C@@H]([C@H](C)CCCC(C)(C)O)CC[C@@H]12 | 10.6µM* | nt | nt | 8.6% | nt
COc1ccc(OC)c(-c2nnc3n2N=C(c2ccc(OC)c(OCC4CC4)c2)CS3)c1 | ? | nt | nt | 2.31µM* | -5.6%
Nc1ccn([C@@H]2O[C@H](CNCc3ccc(C#CCCO)cc3)[C@@H](O)[C@H]2O)c(=O)n1 | nt | nt | 0.9% | nt | nt
CCN(CC)c1ccc(NC(=O)CSc2nc(C3CC3)nc3ccccc23)cc1C | 6.51µM* | 9.3% | -40.0% | 8.2µM* | 2.2%
CC(=O)c1sc2nc(C)c3c(c2c1N)CCCC3 | 18.4µM* | -6.0% | ? | 14.6µM* | 35.5µM*
O=S(=O)(Nc1ccc(S(=O)(=O)Nc2nccs2)cc1)c1ccc2c(c1)OCCO2 | 20.6µM* | -0.8% | 23.6% | ? | -0.1%
Cn1c(N2CCN(C(=O)Nc3ccc(F)cc3)CC2)nc2ccccc21 | 8.1% | 4.0% | 7.3% | 0.3% | nt
CCOc1cc(/C=C2/C(=O)ON=C2C)ccc1OCc1ccccc1 | ? | 1.9% | -4.2% | ? | -0.8%
CC(C)C(NC(=O)c1ccccc1F)C(=O)NCCCn1ccnc1 (stereo not given) | -2.0% | nt | 2.5% | -3.7% | 10.4%
COc1ccc2c(=O)c(C)c(-c3ccccc3)oc2c1CN(C)C | 0.4% | nt | nt | -1.7% | nt
C[C@]1(C(=O)O)Cc2oncc2C[C@@H]1C(=O)O | 12.4% | 3.1% | 2.1% | -4.8% | -1.9%
CC1(C)Cc2c(c(N3CCOCC3)nc3sc(-c4ccc(C(=O)O)o4)c(N)c23)CO1 | ? | 6.4% | 6.2% | 19.1% | 11.9%
SMILES | MCF10A rerep | Mito fusion yeast | Integrin act MD | SW480 rerep | A-T KAP1 phos
S=c1[nH]nc(-c2ccccn2)n1/N=C/c1ccc(Br)s1 | 8.3% | -2.9% | 15.6% | -6.9% | -2.4%
O=C(CSC(=S)N1CCCC1)c1cc(Br)cc(Br)c1O | 18.9% | -6.4% | -50.0% | 5.17µM* | 0.5%
COc1cc(CNC(C)(C)CO)cc(Br)c1OCc1ccc(Cl)cc1 | ? | -12.6% | -45.5% | ? | -3.9%
O=c1[nH]c2ccccc2nc1/C=C/c1ccc(F)cc1 | 6.51µM* | 2.2% | -24.3% | ? | 19.1%
COc1ccc(-c2csc(NC(C)c3nc4cc(Cl)c(N5CCCCC5)cc4n3CCCO)n2)cc1 (stereo not given) | ? | nt | 21.2% | 0.146µM* | nt
COc1ccc(O)c(/C=N/Nc2nc(Nc3ccccc3)nc(-n3nc(C)cc3C)n2)c1 | ? | -2.9% | -35.6% | ? | 25.8%
Oc1ccc(CNc2ccccc2)c2cccnc12 | ? | 0.8% | -43.3% | ? | 4.7%
COc1cc(/C=C/C(=O)OCc2cn3cc(Cl)ccc3n2)ccc1O | 10.3µM* | -6.9% | 2.6% | ? | 36.4%
CC(Sc1nc2ncc(Cl)cc2[nH]1)C(=O)Nc1ccccc1[N+](=O)[O-] (stereo not given) | nt | nt | 10.7% | nt | nt
COc1ccc(S(=O)(=O)N2CCCCC2)cc1NC(=O)CN(C)C1CCCCC1 | 8.3% | 0.9% | -10.2% | -0.6% | 1.3%
Cc1ccc(CC(C)(O)CC(C)(O)Cc2ccc(C)cc2)cc1 (stereo not given) | nt | nt | 0.7% | nt | nt
Cc1ccccc1COC(=O)c1cc([N+](=O)[O-])ccc1N1CCOCC1 | ? | 10.3% | 20.7% | ? | 0.7%
CC1(C)Cc2ccccc2C(Nn2cnnc2)=N1 | 22.4% | -0.2% | -28.0% | 0.5% | 7.4%
Cc1cc(C)c(S(=O)(=O)/N=C2\C=CC(=O)C(Cl)=C2)c(C)c1 | 12.6µM* | 2.7% | -13.7% | 3.1% | 0.4%
COc1cccc(N2CCN(C3C4CC5CC(C4)CC3C5)CC2)c1 (stereo not given) | ? | 1.5% | -19.7% | -4.3% | nt
CN(C)c1ccc(/C=N/NC(=O)c2ccccc2Cl)cc1 | 20.6µM* | 0.5% | 13.8% | 2.59µM* | -4.9%
Cc1ccc(C(=O)N/N=C/c2ccc(-c3cccc(C(F)(F)F)c3)o2)cn1 | 9.2µM* | 1.9% | -19.8% | 7.31µM* | 11.5%
O=C(Nc1cccc(NC(=O)C2CCCO2)c1)c1ccco1 (stereo not given) | -1.7% | 8.6% | 18.9% | 11.7% | -4.1%
NS(=O)(=O)c1ccc(N2N=C(c3ccc(Br)cc3)CC2c2ccc(F)cc2)cc1 (stereo not given) | 1.84µM* | -10.1% | -59.4% | ? | 39.8µM*
Cc1ccc(/C=C2\SC(=S)N(C3CCS(=O)(=O)C3)C2=O)o1 (stereo not given) | 0.8% | -6.6% | -35.6% | 16.4µM* | -4.2%
Fc1ccc(C2C3=C(Nc4ncnn42)c2ccccc2OC3c2ccncc2)cc1 (stereo not given) | 22.7% | 0.9% | -10.0% | 15.8% | nt
COc1ccc(C(=O)NNC(=O)Cc2nc3nc(C)cc(C)n3n2)cc1 | -0.5% | 0.5% | -21.1% | -0.2% | 5.3%
